We go through 21 compounds from PubChem BioAssay (NCATS).

Unmarked numbers belong to inactive results. Inconclusive results are not listed. The source made the active and inactive calls. Unless noted, calls follow the shape of the dose curve; as a rule, active = well fitted curve in the direction sought with a large enough effect; inconclusive = small, poorly fitted or top-dose-only effect, or another doubt; inactive = no such curve, though single readings can be large; an effect the other way counts as inactive or inconclusive.

Assay [1] can be described thus: P-glycoprotein substrates identified in KB-8-5-11 adenocarcinoma cell line, qHTS therapeutic library screen (AID 1346987). Also: nearly all actives have a fitted effect of over 65% in size. Also: potency is read from the fitted curve at half-maximal effect. A digest of the protocol:
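Human cervical adenocarcinoma KB-8-5-11 cells, selected in colchicine to over-express P-gp and assayed without it, were exposed for 72 h to titrated compounds. An ATP-based luminescent viability signal gave AC50.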
In general terms: qHTS replaces the single test concentration by a dilution series.

In assay [2] the test system is Zika virus NS2B-NS3 protease (linked construct). The experiment in a line: Confirmatory screen NINDS AMC qHTS for Zika virus inhibitors (AID 1347152). Also: potency is read from the fitted curve at half-maximal effect; nearly all actives have a fitted effect of over 70% in size. Put shortly:
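Enzyme (1 nM, linked construct) was preincubated with compound for 15 minutes at room temperature in 10 mM Tris-HCl pH 8.0 with 0.01% Tween 20. Bz-Nle-Lys-Arg-Arg-AMC was then added to 10 microM, and AMC fluorescence was recorded immediately and after 15 minutes.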

Assay [3] concerns Zika virus NS2B-NS3 protease (unlinked complex). The experiment in a line: Confirmatory screen GU AMC qHTS for Zika virus inhibitors (AID 1347153).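 Also: enzyme at 25 nM with substrate at 10 µM below its Km of 18.3 µM; potency is read from the fitted curve at half-maximal effect; nearly all actives have a fitted effect of over 70% in size.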 The conditions noted are these: Recombinant NS2B-NS3 protease, AMC substrate fluorescence. A digest of the protocol:
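Noncovalent NS2B hydrophilic domain/NS3 protease complex (25 nM) in 10 mM Tris-HCl pH 8.0, 0.01% Tween 20 was preincubated 15 min at room temperature with compounds. Then 10 µM AMC substrate (Km 18.3 µM) was added; fluorescence was read over 15 min and fitted to a 4-parameter Hill equation.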

Assay [4] concerns the target Atrial natriuretic peptide receptor 1 (Homo sapiens) (UniProt P16066). Nature of the assay: Natriuretic polypeptide receptor (hNpr1) antagonism - Pilot screen (AID 1347049; calls by dose curve;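 also: HEK293 cells with hNpr1 and GloSensor cGMP luciferase stimulated by 0.1 nM hNppA; agonist-evoked cGMP luminescence read 20 min after hNppA addition; series mostly up to about 58 µM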). Put shortly: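 Receptor antagonism read as cGMP-dependent luminescence in hNpr1/pGS-40F HEK293 cells: pre-read after 30 min compound exposure, post-read 20 min after hNppA agonist at 0.1 nM final, all at room temperature, protected from light; A-71915 titration as control.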

Assay [5] deals with Atrial natriuretic peptide receptor 2 (Homo sapiens) (UniProt P20594). Nature of the assay: Natriuretic polypeptide receptor (hNpr2) antagonism - Pilot subtype selectivity assay (AID 1347050; calls by dose curve). Put shortly:
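Antagonist mode: compounds (LOPAC1280, seven 1:5 dilutions) added 30 min before 1 nM hNppC stimulation of hNpr2-HEK293 cGMP-sensor cells; luminescence read before and 20 min after agonist at ambient temperature.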

Assay [6] addresses Parathyroid hormone/parathyroid hormone-related peptide receptor (Homo sapiens) (UniProt Q03431). The experiment in a line: qHTS for PTHR1 Agonists: Optimization Screen against the NCGC LOPAC library (AID 1347079).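 Also: GloSensor cAMP luminescence in HEK-293 GP2 cells expressing human PTHR1 with IBMX.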 A digest of the protocol: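 Signal increase flags agonism. GP2 cells, derived from HEK-293, express human PTHR1 and a GloSensor cAMP construct.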
For assay [7], the target named is N-terminal Xaa-Pro-Lys N-methyltransferase 1 (Homo sapiens) (UniProt Q9BV86). Nature of the assay: qHTS Assay for Inhibitors of N-terminal methyltransferase 1 (NTMT1): LOPAC validation of the NTMT1 SAHH-coupled ThioGlo3 Assay (AID 1347143).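 Also: SAH from peptide methylation measured as thiol fluorescence via SAHH coupling and ThioGlo3; nearly all actives have a fitted effect of over 70% in size.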 Put shortly: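 NTMT1 125nM + cpds (various conc.), 1 min RT; add SAM 100uM/SAHH 10uM/ThioGlo3 15uM (addition mix). SAHH-coupled thiol detection, Ex340/Em450, t0 and 30 min RT; signal normalized to background. LOPAC 1280-cpd pilot.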

The nature of assay [8]: qHTS of pediatric cancer cell lines to identify multiple opportunities for drug repurposing: Primary screen for SJ-GBM2 cells (AID 1347091). Also: potency is read from the fitted curve at half-maximal effect. The conditions noted are these: SJ-GBM2 viability, CellTiter-Glo luminescence, 48 h. A digest of the protocol:
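Cell viability, CellTiter-Glo luminescence; 500-1,000 cells/well, 8- or 11-point titration, 48 h compound exposure at 37 degrees C, 5% CO2. Controls: DMSO neutral, bortezomib 2.3 µM final as positive.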

A short description of assay [9]: qHTS of pediatric cancer cell lines to identify multiple opportunities for drug repurposing: Primary screen for RD cells (AID 1347104). Also: potency is read from the fitted curve at half-maximal effect; nearly all actives have a fitted effect of over 55% in size. The conditions noted are these: RD rhabdomyosarcoma viability, CellTiter-Glo luminescence, 48 h. A digest of the protocol:
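Luminescence from CellTiter-Glo served as readout of metabolically active cells after 48 h compound exposure. Titrations: MIPE 11-point, from 0.78 nM; NPC 8-point, from 0.59 nM (final). Concentration-response curves came straight from the primary screen.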

The target in the next assay is Furin (Homo sapiens) (UniProt P09958). The experiment in a line: Furin counterscreen qHTS for Zika virus inhibitors (AID 1347149). Also: nearly all actives have a fitted effect of over 70% in size. Also: potency is read from the fitted curve at half-maximal effect. A digest of the protocol:
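Counterscreen measures cleavage of 2 microM BOC-RVRR-AMC, below its ~15 microM Km, by 5 nM full-length human furin at pH 7.0 after a 15-min compound preincubation. Inhibition derives from the 15-min fluorescence increase at 37C.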
On the technique in general: A counterscreen serves to expose hits that act by an unwanted route or on another target.

Sequence of Furin (Homo sapiens) (P09958 whole entry, looked up): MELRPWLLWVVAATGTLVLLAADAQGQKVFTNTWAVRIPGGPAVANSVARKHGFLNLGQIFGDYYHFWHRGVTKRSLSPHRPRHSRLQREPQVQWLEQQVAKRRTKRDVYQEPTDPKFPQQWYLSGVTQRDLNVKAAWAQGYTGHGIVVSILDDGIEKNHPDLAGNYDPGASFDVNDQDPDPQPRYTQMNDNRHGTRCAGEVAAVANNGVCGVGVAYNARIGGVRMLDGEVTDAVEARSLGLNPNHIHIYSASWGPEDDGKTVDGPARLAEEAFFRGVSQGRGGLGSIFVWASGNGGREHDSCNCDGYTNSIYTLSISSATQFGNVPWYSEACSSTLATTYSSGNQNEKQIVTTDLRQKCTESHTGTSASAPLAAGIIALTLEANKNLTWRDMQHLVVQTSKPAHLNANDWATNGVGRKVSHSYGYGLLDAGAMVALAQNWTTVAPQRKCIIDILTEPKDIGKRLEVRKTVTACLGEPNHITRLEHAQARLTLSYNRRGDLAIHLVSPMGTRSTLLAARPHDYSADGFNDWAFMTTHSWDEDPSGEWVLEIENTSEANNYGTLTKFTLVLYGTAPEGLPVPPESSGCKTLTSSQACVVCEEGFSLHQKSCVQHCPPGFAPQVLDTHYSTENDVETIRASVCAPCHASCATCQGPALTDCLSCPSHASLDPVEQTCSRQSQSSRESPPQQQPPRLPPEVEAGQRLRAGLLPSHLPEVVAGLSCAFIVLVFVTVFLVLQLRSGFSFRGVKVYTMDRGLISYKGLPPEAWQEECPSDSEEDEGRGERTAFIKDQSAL
Sequence of Atrial natriuretic peptide receptor 2 (Homo sapiens) (P20594 whole entry, looked up): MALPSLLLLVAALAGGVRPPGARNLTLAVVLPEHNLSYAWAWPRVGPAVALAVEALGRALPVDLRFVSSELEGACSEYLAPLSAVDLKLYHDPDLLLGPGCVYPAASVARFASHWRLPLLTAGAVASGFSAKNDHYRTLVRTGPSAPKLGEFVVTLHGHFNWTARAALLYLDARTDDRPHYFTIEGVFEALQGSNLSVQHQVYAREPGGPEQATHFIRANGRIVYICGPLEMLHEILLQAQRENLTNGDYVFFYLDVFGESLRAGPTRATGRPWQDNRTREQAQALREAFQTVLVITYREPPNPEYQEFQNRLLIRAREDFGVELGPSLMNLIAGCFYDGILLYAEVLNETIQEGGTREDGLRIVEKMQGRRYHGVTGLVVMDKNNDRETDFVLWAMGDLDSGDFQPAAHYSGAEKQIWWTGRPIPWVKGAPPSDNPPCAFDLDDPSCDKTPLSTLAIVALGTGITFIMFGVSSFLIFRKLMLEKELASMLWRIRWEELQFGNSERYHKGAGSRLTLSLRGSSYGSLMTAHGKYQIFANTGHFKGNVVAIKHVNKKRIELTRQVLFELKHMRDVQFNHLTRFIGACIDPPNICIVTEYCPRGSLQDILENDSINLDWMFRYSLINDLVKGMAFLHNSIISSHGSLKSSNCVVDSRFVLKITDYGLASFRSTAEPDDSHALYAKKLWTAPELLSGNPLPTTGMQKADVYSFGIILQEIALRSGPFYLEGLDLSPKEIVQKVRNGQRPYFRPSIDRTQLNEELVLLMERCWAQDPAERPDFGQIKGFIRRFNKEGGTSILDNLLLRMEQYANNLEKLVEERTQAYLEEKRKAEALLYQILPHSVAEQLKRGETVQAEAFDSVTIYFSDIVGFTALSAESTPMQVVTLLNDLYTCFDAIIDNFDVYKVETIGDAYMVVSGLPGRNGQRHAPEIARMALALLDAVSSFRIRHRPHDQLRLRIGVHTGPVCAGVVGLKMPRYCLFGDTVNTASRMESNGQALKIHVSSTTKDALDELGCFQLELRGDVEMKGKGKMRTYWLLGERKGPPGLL
Sequence of Atrial natriuretic peptide receptor 1 (Homo sapiens) (P16066 whole entry, looked up): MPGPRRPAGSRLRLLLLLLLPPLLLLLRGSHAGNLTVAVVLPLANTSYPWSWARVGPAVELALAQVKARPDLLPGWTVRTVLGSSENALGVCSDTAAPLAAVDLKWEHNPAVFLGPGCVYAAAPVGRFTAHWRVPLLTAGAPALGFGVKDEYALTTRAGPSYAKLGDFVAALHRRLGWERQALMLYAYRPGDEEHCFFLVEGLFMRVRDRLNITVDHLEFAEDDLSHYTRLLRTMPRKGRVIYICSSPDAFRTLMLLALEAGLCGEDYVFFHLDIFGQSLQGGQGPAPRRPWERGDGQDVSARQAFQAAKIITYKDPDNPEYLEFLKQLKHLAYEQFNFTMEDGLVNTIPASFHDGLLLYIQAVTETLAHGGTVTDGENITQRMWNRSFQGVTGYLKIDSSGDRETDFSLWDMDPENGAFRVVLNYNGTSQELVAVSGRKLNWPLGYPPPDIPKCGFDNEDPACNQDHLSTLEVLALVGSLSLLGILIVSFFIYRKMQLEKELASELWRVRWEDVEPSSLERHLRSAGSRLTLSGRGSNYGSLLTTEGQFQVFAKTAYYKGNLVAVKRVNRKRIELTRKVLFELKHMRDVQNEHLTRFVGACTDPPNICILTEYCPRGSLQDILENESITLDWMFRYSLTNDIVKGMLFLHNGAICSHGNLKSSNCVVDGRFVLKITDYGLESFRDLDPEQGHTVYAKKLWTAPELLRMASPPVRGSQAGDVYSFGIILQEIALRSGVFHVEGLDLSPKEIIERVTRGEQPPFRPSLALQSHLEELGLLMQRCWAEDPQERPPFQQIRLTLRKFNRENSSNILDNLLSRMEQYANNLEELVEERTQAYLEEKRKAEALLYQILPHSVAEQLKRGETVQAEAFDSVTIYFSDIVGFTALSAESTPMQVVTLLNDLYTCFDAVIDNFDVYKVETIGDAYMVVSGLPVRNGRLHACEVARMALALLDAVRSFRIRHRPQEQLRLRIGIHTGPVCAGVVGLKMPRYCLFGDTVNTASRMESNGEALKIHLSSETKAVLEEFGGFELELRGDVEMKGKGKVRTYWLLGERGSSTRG
Sequence of Parathyroid hormone/parathyroid hormone-related peptide receptor (Homo sapiens) (Q03431 whole entry, looked up): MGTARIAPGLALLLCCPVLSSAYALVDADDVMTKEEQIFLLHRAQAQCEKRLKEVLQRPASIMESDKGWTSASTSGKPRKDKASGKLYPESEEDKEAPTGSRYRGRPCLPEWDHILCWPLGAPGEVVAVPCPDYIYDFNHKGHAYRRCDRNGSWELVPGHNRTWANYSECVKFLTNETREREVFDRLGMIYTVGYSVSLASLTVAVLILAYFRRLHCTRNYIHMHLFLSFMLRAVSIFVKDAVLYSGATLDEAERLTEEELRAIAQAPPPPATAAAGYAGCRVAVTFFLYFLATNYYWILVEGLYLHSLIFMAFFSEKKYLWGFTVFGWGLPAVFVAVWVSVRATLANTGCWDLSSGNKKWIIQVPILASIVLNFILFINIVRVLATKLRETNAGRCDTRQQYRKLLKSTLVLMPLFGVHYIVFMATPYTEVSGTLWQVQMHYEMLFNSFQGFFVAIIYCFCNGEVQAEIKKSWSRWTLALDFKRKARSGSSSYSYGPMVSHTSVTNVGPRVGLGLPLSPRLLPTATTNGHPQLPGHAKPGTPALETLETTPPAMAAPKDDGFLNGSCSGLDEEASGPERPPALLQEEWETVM
Sequence of N-terminal Xaa-Pro-Lys N-methyltransferase 1 (Homo sapiens) (Q9BV86 whole entry, looked up): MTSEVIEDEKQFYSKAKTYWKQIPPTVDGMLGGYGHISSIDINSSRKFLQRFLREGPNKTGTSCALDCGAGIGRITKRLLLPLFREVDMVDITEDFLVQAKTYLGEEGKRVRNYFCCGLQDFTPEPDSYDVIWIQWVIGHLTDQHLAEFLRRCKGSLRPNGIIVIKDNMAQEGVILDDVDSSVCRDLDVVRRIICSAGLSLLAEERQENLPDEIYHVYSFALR

Take `COCC(c1ccc(C(F)(F)F)cc1)N1CCN(C2(C)CCN(C(=O)c3c(C)ncnc3C)CC2)CC1C` (stereo not drawn): the Potency result in assay [1] was “inactive”.

Turning to `CC[C@H]1OC(=O)[C@H](C)[C@@H](O[C@H]2C[C@@](C)(OC)[C@@H](O)[C@H](C)O2)[C@H](C)[C@@H](O[C@@H]2O[C@H](C)C[C@H](N(C)C)[C@H]2O)[C@](C)(O)C[C@@H](C)[C@@H]2N[C@@H](COCCOC)O[C@@H]([C@H]2C)[C@]1(C)O`, the Potency entry in [1] was “inactive”.

On to `O=C(CO)[C@@H](O)[C@H](O)[C@H](O)CO`, for which the Potency entry in [1] is “inactive”.

Regarding `COc1ccc([C@H]2Cc3cccc(O)c3C(=O)O2)cc1OC`, the Potency entry in [1] was “inactive”.

For `Cc1cc(C)c2c(c1)C(N(Cc1cc(C(F)(F)F)cc(C(F)(F)F)c1)c1nnn(C)n1)CCCN2CC1CCC(C(=O)O)CC1` (stereo not drawn), the Potency in assay [2] and in [3] was 22.1 µM (active) each time.

`NCCCC(=O)O`: the Potency result in [1] and in [5] was “inactive” in each case. In addition, the result in assay [4], in [6] and in assay [7] was inactive.

Take `CC(C)n1c(=O)c(C(=O)NC2CC3CCC(C2)N3C[C@@H](O)CN(C)S(C)(=O)=O)cc2ccccc21` (stereo partly drawn): the Potency result in assay [1] was “inactive”.

Turning to `C[C@@H]1O[C@@H](O[C@H]2[C@H](OC(=O)[C@]34CCC(C)(C)C[C@H]3C3=CCC5[C@@]6(C)C[C@H](O)[C@H](O[C@@H]7O[C@H](CO)[C@@H](O)[C@H](O)[C@H]7O)[C@](CO)(C(=O)O)C6CC[C@@]5(C)[C@]3(C)C[C@H]4O)OC[C@H](O)[C@@H]2O)[C@H](O)[C@H](O)[C@H]1O[C@@H]1OC[C@@H](O)[C@H](O[C@@H]2OC[C@](O)(CO)[C@H]2O)[C@H]1O` (stereo partly drawn), the Potency in [1] is 2.45 µM (active).

Take `Oc1cccc(-c2c3nc(c(-c4cccc(O)c4)c4ccc([nH]4)c(-c4cccc(O)c4)c4nc(c(-c5cccc(O)c5)c5ccc2[nH]5)CC4)C=C3)c1`: the values for the Potency in assay [8] and in assay [9] were 21.1 µM (active) and 26.6 µM (active), respectively. For the same compound, in the assay with Furin (Homo sapiens), the Potency entry is “inactive”.

For `N#Cc1ccc(N2N=C3c4ccc(C(=O)O)cc4CC[C@@H]3[C@@H]2C2CCCC2)cc1Cl`, the Potency result with Furin (Homo sapiens) was “inactive”. Besides, the Potency in assay [2] was 8.79 µM (active); in assay [3], 15.6 µM (active).

`O=S(=O)(Nc1cc(Cl)c(Oc2cnc3ccccc3c2)c(Cl)c1)c1ccc(Cl)cc1Cl`: in assay [2], the Potency was 13.9 µM (active).

On to `CC#C[C@@H](CC(=O)O)c1ccc(OCc2ccc(CN3CCC4(C=Cc5ccccc54)CC3)s2)cc1`, for which, in the assay with Furin (Homo sapiens), the Potency result is “inactive”. Moreover, the Potency in assay [2] is 35 µM (active); in [3], 39.3 µM (active).

With `C=C(C)C(=O)O[C@H]1/C(C=O)=C\CC/C(CO)=C/[C@H]2OC(=O)C(=C)[C@@H]2[C@@H]1OC`, the Potency entry in assay [1] was “inactive”.

For `CCCCCCCCC(=O)N[C@H](CN1CCCC1)[C@H](O)c1ccc2c(c1)OCCO2`, in assay [1], the Potency is 16.4 µM (active).

Regarding `O=C(Nc1ccc(/C=C/c2ccc(NC(=O)c3cc(S(=O)(=O)O)c4cccnc4c3O)cc2S(=O)(=O)O)c(S(=O)(=O)O)c1)c1cc(S(=O)(=O)O)c2cccnc2c1O`, the Potency result in [1] was “inactive”. Further, the Potency in the assay with Furin (Homo sapiens) was 46.9 µM (active).

For `Cc1cc(NC(=O)NCCN2CCC(O)(Cc3ccccc3)CC2)c2ccccc2n1`, the Potency entry in assay [1] is “inactive”.

On to `O=P(O)(O)OC(CO)CO`, for which the Potency result in assay [1] was “inactive”.

Consider `C[C@H](Oc1cc(-n2cnc3ccc(CN4CCN(C)CC4)cc32)sc1C(N)=O)c1ccccc1C(F)(F)F`, for which the Potency in [1] was 4.61 µM (active).

In the case of `O=C(O)c1cccc(-c2ccc(-c3cn(C(=O)N4CCCCC4Cc4ccccc4)nn3)cc2)c1` (stereo not drawn), the values for the Potency (in the assay with Furin (Homo sapiens); in [2]; in assay [3]) were 55.5 µM (active), 27.8 µM (active) and 31.2 µM (active), respectively.

Take `CC#C[C@@H](CC(=O)O)c1ccc(OCc2cccc(-c3ccc(C(F)(F)F)cc3)c2)cc1`: the Potency result in [1] is “inactive”. Also, the results for the Potency (in the assay with Furin (Homo sapiens); in assay [2]; in [3]) were 24.1 µM (active), 12.4 µM (active) and 13.9 µM (active), respectively.

For `CC(=O)O[C@@H]1C[C@@]2(C)C(CC[C@]3(C)C2CC=C2C4CC(C)(C)CC[C@]4(C(=O)O)CC[C@]23C)C(C)(C)[C@H]1O` (stereo partly drawn), the Potency result in [1] was “inactive”.
